{"source": "a collection of fitness landscapes (doi:10.1016/j.celrep.2020.107928)", "parents": {"B1": {"name": "Caulobacter ParB omega fusion; a variant is named by its letters at X, in order, B8GW30 (parent)", "chain": "MESVVVGEPGMSEGRRGLGRGLSALLGEVDAAPAQAPGEQLGGSREAPIEILQRNPDQPRRTFREEDLEDLSNSIREKGVLQPILVRPSPDTAGEYQIVAGERAWRAAQRAGLKTVPIMVRELDDLAVLEIGIIENVQRADLNVLEEALSYKVLMEKFERTQENIAQTIGKSXSHVANXMRLLXLPDEVQSYLVSGELTAXHARAIAAAADPVALAKQIIEGGLSVRETEALARKAPNLSAGKSKGGRPPRVKDTDTQALESDLSSVLGLDVSIDHRGSTGTLTITYATLEQLDDLCNRLTRGI"}}, "note": "The full ranking holds about 81,000 sequences; the median of “one-hybrid fitness for binding NBS DNA” is about -0.1, and the highest 2% start at about 0.36. The sample holds the highest values, similar sequences and a random draw of the others, so the mix is not that of the screen.", "data": [{"variants_of": "B1", "assay": "one-hybrid fitness for binding NBS DNA (the Noc-binding site; scaled: cognate 1, non-cognate 0); higher = stronger binding", "conditions": "with NBS DNA site", "method_in_brief": "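Caulobacter ParB libraries with four specificity codons randomised were screened by bacterial one-hybrid selection in the E. coli USO strain, using a HIS3 reporter whose site lies 19 bp from the promoter. Selection ran for 48 hours at 37°C on M9 lacking histidine, with 0.1 mM IPTG and 5 mM 3-AT. Plasmids were Illumina-sequenced before and after selection, three replicate libraries were pooled, and variants with under 10 reads were dropped. Fitness is the log change in each variant's read ratio to wild type, rescaled against the cognate and non-cognate sites.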", "values": [{"variant": "YSMI", "one-hybrid fitness for binding NBS DNA": "≤ 0.2"}, {"variant": "YTKY", "one-hybrid fitness for binding NBS DNA": "≤ 0.2"}, {"variant": "IQNI", "one-hybrid fitness for binding NBS DNA": "≤ 0.2"}, {"variant": "RIHS", "one-hybrid fitness for binding NBS DNA": 0.381}, {"variant": "RIHD", "one-hybrid fitness for binding NBS DNA": "≤ 0.2"}, {"variant": "RIHN", "one-hybrid fitness for binding NBS DNA": "≤ 0.2"}, {"variant": "NKNM", "one-hybrid fitness for binding NBS DNA": "≤ 0.2"}, {"variant": "QYVV", "one-hybrid fitness for binding NBS DNA": "≤ 0.2"}, {"variant": "IYPV", "one-hybrid fitness for binding NBS DNA": 0.41}, {"variant": "WYRV", "one-hybrid fitness for binding NBS DNA": "≤ 0.2"}, {"variant": "WYCV", "one-hybrid fitness for binding NBS DNA": 0.366}, {"variant": "IYVV", "one-hybrid fitness for binding NBS DNA": "≤ 0.2"}, {"variant": "QYDV", "one-hybrid fitness for binding NBS DNA": "≤ 0.2"}, {"variant": "QYSV", "one-hybrid fitness for binding NBS DNA": "≤ 0.2"}, {"variant": "WYVV", "one-hybrid fitness for binding NBS DNA": "≤ 0.2"}, {"variant": "QYKV", "one-hybrid fitness for binding NBS DNA": 0.372}, {"variant": "QYRV", "one-hybrid fitness for binding NBS DNA": 0.392}, {"variant": "IYIV", "one-hybrid fitness for binding NBS DNA": "≤ 0.2"}, {"variant": "QYYV", "one-hybrid fitness for binding NBS DNA": "≤ 0.2"}, {"variant": "YGDI", "one-hybrid fitness for binding NBS DNA": "≤ 0.2"}, {"variant": "FTRD", "one-hybrid fitness for binding NBS DNA": "≤ 0.2"}, {"variant": "NWLT", "one-hybrid fitness for binding NBS DNA": "≤ 0.2"}, {"variant": "YDPL", "one-hybrid fitness for binding NBS DNA": "≤ 0.2"}, {"variant": "LENS", "one-hybrid fitness for binding NBS DNA": "≤ 0.2"}, {"variant": "ALND", "one-hybrid fitness for binding NBS DNA": "≤ 0.2"}, {"variant": "TGNW", "one-hybrid fitness for binding NBS DNA": "≤ 0.2"}, {"variant": "KHKS", "one-hybrid fitness for binding NBS DNA": "≤ 0.2"}, {"variant": "KKVR", "one-hybrid fitness for binding NBS DNA": "≤ 0.2"}, {"variant": "KHVR", "one-hybrid fitness for binding NBS DNA": "≤ 0.2"}, {"variant": "KTKP", "one-hybrid fitness for binding NBS DNA": "≤ 0.2"}, {"variant": "KTVR", "one-hybrid fitness for binding NBS DNA": "≤ 0.2"}, {"variant": "KKVT", "one-hybrid fitness for binding NBS DNA": "≤ 0.2"}, {"variant": "KHKR", "one-hybrid fitness for binding NBS DNA": 0.396}, {"variant": "KTKR", "one-hybrid fitness for binding NBS DNA": 0.555}, {"variant": "NKKT", "one-hybrid fitness for binding NBS DNA": "≤ 0.2"}, {"variant": "KKKR", "one-hybrid fitness for binding NBS DNA": 0.523}, {"variant": "NKKR", "one-hybrid fitness for binding NBS DNA": 0.3}, {"variant": "KKKT", "one-hybrid fitness for binding NBS DNA": 0.427}, {"variant": "SSSH", "one-hybrid fitness for binding NBS DNA": "≤ 0.2"}, {"variant": "GTSM", "one-hybrid fitness for binding NBS DNA": "≤ 0.2"}, {"variant": "MDYV", "one-hybrid fitness for binding NBS DNA": "≤ 0.2"}, {"variant": "FTRY", "one-hybrid fitness for binding NBS DNA": "≤ 0.2"}, {"variant": "SQTT", "one-hybrid fitness for binding NBS DNA": "≤ 0.2"}, {"variant": "RWDE", "one-hybrid fitness for binding NBS DNA": "≤ 0.2"}, {"variant": "GLVI", "one-hybrid fitness for binding NBS DNA": "≤ 0.2"}, {"variant": "CLLR", "one-hybrid fitness for binding NBS DNA": "≤ 0.2"}, {"variant": "SYKR", "one-hybrid fitness for binding NBS DNA": 0.378}, {"variant": "KMKR", "one-hybrid fitness for binding NBS DNA": 0.4}, {"variant": "SYYR", "one-hybrid fitness for binding NBS DNA": "≤ 0.2"}, {"variant": "KYKR", "one-hybrid fitness for binding NBS DNA": 0.414}, {"variant": "SYVR", "one-hybrid fitness for binding NBS DNA": "≤ 0.2"}, {"variant": "NMKR", "one-hybrid fitness for binding NBS DNA": 0.201}, {"variant": "FWPR", "one-hybrid fitness for binding NBS DNA": 0.486}, {"variant": "FWDR", "one-hybrid fitness for binding NBS DNA": "≤ 0.2"}, {"variant": "KMVR", "one-hybrid fitness for binding NBS DNA": "≤ 0.2"}, {"variant": "KYYR", "one-hybrid fitness for binding NBS DNA": "≤ 0.2"}, {"variant": "DYKR", "one-hybrid fitness for binding NBS DNA": "≤ 0.2"}, {"variant": "FWPP", "one-hybrid fitness for binding NBS DNA": "≤ 0.2"}, {"variant": "RDNL", "one-hybrid fitness for binding NBS DNA": "≤ 0.2"}, {"variant": "KNNH", "one-hybrid fitness for binding NBS DNA": "≤ 0.2"}, {"variant": "FMCG", "one-hybrid fitness for binding NBS DNA": "≤ 0.2"}, {"variant": "KYLR", "one-hybrid fitness for binding NBS DNA": "≤ 0.2"}, {"variant": "VTMQ", "one-hybrid fitness for binding NBS DNA": "≤ 0.2"}, {"variant": "RNIC", "one-hybrid fitness for binding NBS DNA": "≤ 0.2"}, {"variant": "AMWM", "one-hybrid fitness for binding NBS DNA": "≤ 0.2"}, {"variant": "TRYP", "one-hybrid fitness for binding NBS DNA": "≤ 0.2"}, {"variant": "RGPH", "one-hybrid fitness for binding NBS DNA": "≤ 0.2"}, {"variant": "VTSA", "one-hybrid fitness for binding NBS DNA": "≤ 0.2"}, {"variant": "MRFI", "one-hybrid fitness for binding NBS DNA": "≤ 0.2"}, {"variant": "CKWS", "one-hybrid fitness for binding NBS DNA": "≤ 0.2"}, {"variant": "FPKR", "one-hybrid fitness for binding NBS DNA": "≤ 0.2"}, {"variant": "FCKR", "one-hybrid fitness for binding NBS DNA": 0.392}, {"variant": "KQKR", "one-hybrid fitness for binding NBS DNA": 0.425}, {"variant": "FSKR", "one-hybrid fitness for binding NBS DNA": 0.218}, {"variant": "KCKR", "one-hybrid fitness for binding NBS DNA": 0.397}, {"variant": "KKKN", "one-hybrid fitness for binding NBS DNA": "≤ 0.2"}, {"variant": "KSKR", "one-hybrid fitness for binding NBS DNA": 0.342}, {"variant": "KPKR", "one-hybrid fitness for binding NBS DNA": "≤ 0.2"}, {"variant": "KKVS", "one-hybrid fitness for binding NBS DNA": "≤ 0.2"}, {"variant": "NQKR", "one-hybrid fitness for binding NBS DNA": "≤ 0.2"}, {"variant": "KKKS", "one-hybrid fitness for binding NBS DNA": 0.425}, {"variant": "DQKR", "one-hybrid fitness for binding NBS DNA": "≤ 0.2"}, {"variant": "YLQM", "one-hybrid fitness for binding NBS DNA": "≤ 0.2"}, {"variant": "MIYY", "one-hybrid fitness for binding NBS DNA": "≤ 0.2"}, {"variant": "WSMT", "one-hybrid fitness for binding NBS DNA": "≤ 0.2"}, {"variant": "YVTI", "one-hybrid fitness for binding NBS DNA": "≤ 0.2"}, {"variant": "WDTC", "one-hybrid fitness for binding NBS DNA": "≤ 0.2"}, {"variant": "QMYV", "one-hybrid fitness for binding NBS DNA": "≤ 0.2"}, {"variant": "QAYV", "one-hybrid fitness for binding NBS DNA": "≤ 0.2"}, {"variant": "QRSV", "one-hybrid fitness for binding NBS DNA": 0.388}, {"variant": "QMRV", "one-hybrid fitness for binding NBS DNA": 0.45}, {"variant": "QSRV", "one-hybrid fitness for binding NBS DNA": 0.396}, {"variant": "QSSV", "one-hybrid fitness for binding NBS DNA": "≤ 0.2"}, {"variant": "QADV", "one-hybrid fitness for binding NBS DNA": "≤ 0.2"}, {"variant": "QMDV", "one-hybrid fitness for binding NBS DNA": "≤ 0.2"}, {"variant": "QARV", "one-hybrid fitness for binding NBS DNA": 0.376}, {"variant": "QSDV", "one-hybrid fitness for binding NBS DNA": "≤ 0.2"}, {"variant": "QCSV", "one-hybrid fitness for binding NBS DNA": "≤ 0.2"}, {"variant": "QSYV", "one-hybrid fitness for binding NBS DNA": "≤ 0.2"}]}]}
